Test [1] is described as follows: CCTE_Shafer_MEA_acute_AB: CCTE's Alamar Blue Assay for Cytotoxicity in the Neural Acute Assay, Shafer Lab (AID 2284069; active means hit-call score of the fitted dose curve at least 0.9, where 1 is the maximum;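 further: active compounds lower the viability signal compared with DMSO wells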). A digest of the protocol:
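Resazurin reduction (CellTiter Blue, 1:6 in fresh medium) read at ex 544/em 590 nm marks viability loss relative to DMSO. Cells: primary rat cortical neuron networks on microelectrode arrays, treated after baseline recording at 13 or 15 days in vitro.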
Background: The colour change of resazurin is a common sign of viable cells or microbes.

A short description of test [2]: CCTE_Shafer_MEA_acute_LDH: CCTE's Lactate Dehydrogenase Assay for Cytotoxicity in the Neural Acute Assay, Shafer Lab (AID 2284086; active means hit-call score of the fitted dose curve at least 0.9, where 1 is the maximum;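 further: active means LDH release rises above DMSO vehicle level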). In short, it runs like this:
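Cytotoxicity readout: spectrophotometric LDH activity in supernatant of rat primary cortical neurons, post-plating day 13 or 15, sampled after 40 min compound exposure; signal gain relative to DMSO baseline.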

Test [3] in a line: CCTE_Shafer_MEA_dev_interburst_interval_mean: CCTE's Neural Network Formation Assay for Mean Interburst Interval, Shafer Lab (AID 2284046).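 Further: curve fitted for decrease in interburst interval relative to DMSO.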 In short, it runs like this: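 Primary rat cortical neurons on PEI-coated 48-well MEA plates (laminin added with cells at plating) (16 electrodes/well), exposed from plating day 0 with renewal at DIV 5 and 9. Mean inter-burst interval averaged over bursting electrodes, AUC across days 5, 7, 9, 12; DMSO baseline.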

Test [4] in a line: CCTE_Shafer_MEA_dev_inter_network_spike_interval_mean: CCTE's Neural Network Formation Assay for Mean Inter-network Spike Interval, Shafer Lab (AID 2284047). In short, it runs like this: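 Mean time between consecutive network-spike peaks, recorded extracellularly (adaptive spike detection) on DIV 5, 7, 9 and 12, summarized as trapezoidal AUC. Rat cortical cultures on MEAs dosed continuously days 0–12, re-dosed at feeds; loss-of-signal fit relative to DMSO.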

The nature of test [5]: CCTE_Shafer_MEA_dev_network_spike_number: CCTE's Neural Network Formation Assay for Number of Network Spikes, Shafer Lab (AID 2284048).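 Further: synchronized bursts across electrodes counted on days 5 7 9 12 and integrated as AUC.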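 On AC50: fit as a loss of signal meaning fewer network spikes than DMSO.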 In short, it runs like this:
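Rat cortical primary cultures on 48-well MEA (16 electrodes/well); continuous exposure DIV 0–12, full medium and treatment exchange DIV 5, 9. Readout: network spike count, AxIS adaptive detection, recordings DIV 5/7/9/12 collapsed to AUC; loss-of-signal fit, DMSO baseline.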

Test [6] can be described thus: CCTE_Shafer_MEA_dev_network_spike_peak: CCTE's Neural Network Formation Assay for Mean Number of Electrodes in Network Spike, Shafer Lab (AID 2284049).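 On AC50: fitted for loss of signal meaning fewer electrodes in network spikes than DMSO.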 In short, it runs like this: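 Network-spike peak electrode count from recordings on days 5, 7, 9 and 12 was combined as trapezoidal area under the curve. Rat cortical cultures were treated continuously from plating, with compound renewed at each feed (DIV 5, 9); fits versus DMSO.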

Test [7] can be described thus: CCTE_Shafer_MEA_dev_spike_duration_mean: CCTE's Neural Network Formation Assay for Mean Spike Duration, Shafer Lab (AID 2284051).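 On AC50: potency for a decrease in mean network spike duration versus DMSO.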 In short, it runs like this: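 Spontaneous activity was recorded on days 5, 7, 9 and 12 from rat cortical cultures grown on microelectrode arrays and dosed continuously from day 0, with media and compound renewed after the DIV 5 and 9 recordings. Network-spike duration was collapsed by area under the curve.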

A short description of test [8]: CCTE_Shafer_MEA_dev_network_spike_duration_std: CCTE's Neural Network Formation Assay for Standard Deviation of Network Spike Duration, Shafer Lab (AID 2284052).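 Further: hits are decreases in network spike duration SD versus DMSO vehicle.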 In short, it runs like this:
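Network spike duration variability was collapsed across recordings on days 5, 7, 9 and 12 by trapezoidal area-under-curve and fitted downward against DMSO. Cultures were rat cortical neurons on PEI-coated MEA plates, dosed continuously from plating, refed with compound DIV 5/9.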

The nature of test [9]: CCTE_Shafer_MEA_dev_per_network_spike_spike_number_mean: CCTE's Neural Network Formation Assay for Mean Number of Spikes in a Network Spike, Shafer Lab (AID 2284053).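 On AC50: fitted as decrease in spikes per network spike relative to DMSO.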 In short, it runs like this:
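Mean spike count within each network spike, taken in a 0.05 s window at its peak, was recorded on days 5, 7, 9 and 12 and integrated as trapezoidal area under the curve. Rat cortical cultures on MEA plates received continuous compound from day 0, refreshed at medium changes on DIV 5 and 9.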

The nature of test [10]: CCTE_Shafer_MEA_dev_per_network_spike_spike_percent: CCTE's Neural Network Formation Assay for Percent of Spikes in a Network Spike, Shafer Lab (AID 2284054). In short, it runs like this:
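Read-out: percent of spikes falling in a 0.05 s window at network-spike peak, from spontaneous MEA recordings on days 5, 7, 9 and 12; trapezoidal AUC; loss of signal versus DMSO. Rat cortical cultures, compound present throughout.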

The nature of test [11]: CCTE_Shafer_MEA_dev_mutual_information_norm: CCTE's Neural Network Formation Assay for Mutual Information Normalization, Shafer Lab (AID 2284091).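 On AC50: mutual information between electrodes summarised as area under curve across four recording days; potency is for a decrease in mutual information relative to DMSO.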 A digest of the protocol:
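Neurons from rat cortex were seeded at 1.5 x 10^5 cells/well onto PEI-coated MEAs in a laminin drop, then exposed to compound from day 0 for twelve days. Network recordings on four days gave mutual information, summarised by AUC relative to DMSO.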

Test [12] in a line: CCTE_Shafer_MEA_dev_correlation_coefficient_mean: CCTE's Neural Network Formation Assay for Mean Correlation Coefficient, Shafer Lab (AID 2284093).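 On AC50: well mean pairwise spike train correlation integrated as AUC over recording days 5 to 12; potency fitted for loss of correlation relative to DMSO vehicle wells.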 In short, it runs like this:
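Primary rat cortical neurons on PEI-coated 48-well MEA plates (16 electrodes/well) were exposed from plating day 0 through DIV12, with compound renewed at DIV5 and 9. Pairwise spike correlations were averaged per well; trapezoidal AUC across DIV5, 7, 9, 12.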

Test [13] in a line: CCTE_Shafer_MEA_dev_LDH: CCTE's Lactate Dehydrogenase Assay for Cytotoxicity in the Neural Network Formation Assay, Shafer Lab (AID 2284068; active means hit-call score of the fitted dose curve at least 0.9, where 1 is the maximum;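 further: exposure for twelve days from plating with re-dosing on DIV 5 and 9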). In short, it runs like this: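 Primary rat cortical neurons were cultured on PEI-coated MEA plates and exposed from plating through day 12, with compound renewed at medium changes on DIV 5 and 9. LDH activity was read spectrophotometrically; loss of signal versus DMSO indicates reduced viability.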

Another test relates to DIO2 (gene 1734). The test is described as follows: CCTE_GLTED_hDIO2: CCTE's human Deiodinase 2 (DIO2) Inhibition Assay, Great Lakes Toxicology and Ecology Division (GLTED) Lab (AID 2284050; active means hit-call score of the fitted dose curve at least 0.9, where 1 is the maximum). A digest of the protocol:
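Triplicate cell-free incubations (3 h) of human DIO2 with chemical preceded colorimetric Sandell-Kolthoff quantitation of liberated iodide; DMSO served as negative control for curve fitting.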

The next test has as its system DIO3 (gene 1735). The test is described as follows: CCTE_GLTED_hDIO3: CCTE's human Deiodinase 3 (DIO3) Inhibition Assay, Great Lakes Toxicology and Ecology Division (GLTED) Lab (AID 2284055; active means hit-call score of the fitted dose curve at least 0.9, where 1 is the maximum;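 further: potency is for inhibition seen as loss of released iodide signal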). In short, it runs like this: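 Steps: incubate adenovirus-produced hDIO3 with chemical for 3 hours; detect freed iodide via cerium-arsenic Sandell-Kolthoff colorimetry; compare with DMSO baseline.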

Test [14] is described as follows: CCTE_Shafer_MEA_dev_AB: CCTE's Alamar Blue Assay for Cytotoxicity in the Neural Network Formation Assay, Shafer Lab (AID 2284083; active means hit-call score of the fitted dose curve at least 0.9, where 1 is the maximum;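 further: resazurin reduction fluorescence as viability of cultured neurons; twelve days of exposure from plating with re-dosing on DIV 5 and 9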). In short, it runs like this:
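Resazurin fluorescence, relative to DMSO, gauges viability after twelve days of exposure that began at plating of rat cortical neurons (1.5 x 10^5 cells/well, 48-well MEA); treatment renewed with full medium exchange on DIV 5 and 9.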

The nature of test [15]: UKN5_HCS_SBAD2_cell_viability: Viability Assessment in the University of Konstanz (UKN) Leist Lab Neurite Outgrowth Assay in human iPSC-derived immature Dorsal Root Ganglia Neurons (UKN5) (AID 2284056). A digest of the protocol: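 iPSC-derived immature peripheral neurons (SBAD2) seeded on Matrigel with CHIR99021, SU5402 and DAPT, dosed 1 h later for 24 h. Viability from Hoechst H-33342 and calcein-AM live staining, high-content imaging; bidirectional fit versus DMSO.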

Test [16] is described as follows: UKN5_HCS_SBAD2_neurite_outgrowth: University of Konstanz (UKN) Leist Lab Neurite Outgrowth Assay in human iPSC-derived immature Dorsal Root Ganglia Neurons (UKN5) (AID 2284070). To be noted: actives raise or lower the signal. A digest of the protocol:
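Neurite outgrowth is quantified as calcein-AM-labelled neurite area in human iPSC-derived peripheral neurons treated for 24 h, starting 1 h after plating in medium with CHIR99021 (1.5 uM), SU5402 (5 uM) and DAPT (5 uM).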

Test [17] can be described thus: UKN2_HCS_IMR90_neural_migration: University of Konstanz (UKN) Leist Lab Neural Crest Cell Migration Assay in human induced IMR90 Pluripotent Stem Cells (UKN2) (AID 2284204). To be noted: actives raise or lower the signal. A digest of the protocol: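 Stopper-exclusion migration (cMINC), human iPSC-derived neural crest cells; N2-S + EGF/FGF; compound added 24 h post-stopper removal, 24 h exposure. Readout: calcein-AM/Hoechst 30 min, HCS fluorescence imaging; bidirectional fitting, DMSO baseline.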

Test [18] can be described thus: UKN4_HCS_LUHMES_neurite_outgrowth: University of Konstanz (UKN) Leist Lab Neurite Outgrowth Assay in human LUHMES cells (UKN4) (AID 2284206). Particulars: actives raise or lower the signal. In short, it runs like this: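 Neurite area in dopaminergic-model LUHMES neurons is measured by high-content imaging of calcein-AM after 24 h treatment starting shortly after day-2 replating; Hoechst staining tracks viability.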

“And” between values parts separate entries of the source, which are not always exact repeats. Equal values may be shown once. Records with an inconclusive call do not appear. Some compounds were tested as several samples or in several runs, with calls that do not always agree. The source made the active and inactive calls. How the source made its calls, unless noted: active means hit-call score of the fitted dose curve at least 0.9, where 1 is the maximum; inactive means score below 0.9.

As to `O=C(c1ccc(O)cc1)c1ccc(O)cc1O`, the outcome in test [1] and in test [2] was inactive.
Turning to `CN1C(=O)N(C)C(O)C1O` (configuration not stated), the compound was called inactive in test [2].
On to `CC=CC(F)(F)C(F)(F)C(F)(F)F`, for which the call in test [3], in test [4], in test [5], in test [6], in test [7] and in test [8] was inactive. Besides, the outcome in [9] and in test [11] was inactive. Also, the AC50 in [10] was 3.82 µM (active); in [12], 3.71 µM (active).
As for `c1ccc2c(c1)ccc1cc3c(ccc4ccccc43)cc12`, the outcome in test [3], in test [4], in [5], in test [6], in test [7] and in test [8] was inactive. Also, the call in test [9], in test [10], in [13], in [11] and in [12] was inactive.
For `CCCCC/C=C\C/C=C\CCCCCCCC(=O)OC`, the AC50 with DIO2 (gene 1734) was 46 µM (active); with DIO3 (gene 1735) it was 16.8 µM (active).
Regarding `O=S1(=O)OC(c2ccc(O)cc2)(c2ccc(O)cc2)c2ccccc21`, the AC50 in the test with DIO2 (gene 1734) and in the test with DIO3 (gene 1735) was 100 µM (active) each time.
With `CCCCCCCCCCCCCOP(=O)(O)O`, the AC50 in the test on DIO2 (gene 1734) is 80.5 µM (active); with DIO3 (gene 1735), 12 µM (active).
On the same counts, the results for `CC(C)C1=CC2=CC[C@@H]3[C@](C)(CCC[C@@]3(C)C(=O)O)[C@H]2CC1` are 100 µM (active) and 79.8 µM (active).
Take `CCN(CCC#N)c1ccc(N=Nc2c(Cl)cc([N+](=O)[O-])cc2Cl)cc1`: in the test with DIO2 (gene 1734), the result was inactive. Also, the AC50 in the test with DIO3 (gene 1735) was 63.7 µM (active).
Turning to `CN(C)c1ccc(C(=N)c2ccc(N(C)C)cc2)cc1`, the AC50 is 2.95 µM (active) in [3]; 1.35 µM (active) in test [5]; 2.88 µM (active) in test [6]; 2.42 µM (active) in [7]; 1.73 µM (active) in test [8]; 2.39 µM (active) in test [9]. Besides, the AC50 is 1.63 µM (active) in test [10]; 3.2 µM (active) in test [13]; 4.33 µM (active) in [14]; 0.975 µM (active) in test [11]; 1.71 µM (active) in test [12]. Besides, the result in test [4] was inactive.
In the case of `CC/C=C\C/C=C\C/C=C\CCCCCCCC(=O)O`, the AC50 in the test on DIO2 (gene 1734) was 21.2 µM (active); with DIO3 (gene 1735), 13.1 µM (active).
As for `Nc1ncn([C@@H]2O[C@H](CO)[C@@H](O)[C@H]2O)c(=O)n1`, the compound was classed as inactive in test [3], in test [4], in test [5], in [6], in test [7] and in test [8]. Further, the result in test [9], in test [10], in [15], in test [13], in test [2] and in test [11] was inactive. For the same compound, the compound was called inactive in test [12] and in [17]. The AC50 was 2.26 µM (active) in test [5]; 4.18 µM (active) in test [6]; 4.17 µM (active) in test [7]; 2.56 µM (active) in test [9]; 4.31 µM (active) in test [10]; 5.16 µM (active) in [13]. The concentration at half-maximal activity (AC50) in test [16] was 10 µM (active); in test [14], 5 nM (active) and 15 µM (active); in [11], 1.39 µM (active); in [12] it was 2.91 µM (active); in [18], 13 µM (active).
Take `O=S(=O)(O)c1ccccc1C=Cc1ccc(-c2ccc(C=Cc3ccccc3S(=O)(=O)O)cc2)cc1`: the compound was called inactive with DIO2 (gene 1734). Also, the AC50 in the test with DIO3 (gene 1735) is 100 µM (active).
As for `CC=C1CC2C=CC1C2` (configuration not stated), the AC50 is 100 µM (active) in the test on DIO2 (gene 1734) and 47.9 µM (active) in the test on DIO3 (gene 1735).

The term AC50 denotes the midpoint of the concentration-response curve, whichever way the signal moves.

The values above are taken from PubChem BioAssay (EPA / NIEHS).
